High-throughput results from PubChem.
A selection: hits, their analogues and other compounds. The true share with any hit is near 5.7%.
HepG2 tox = HepG2 cytotoxicity, counter-screen for TGF-b inhibitors; HepG2 CAGA-GFP viability, ATP luminescence, 18 h; Potency, µM (doses to about 46.1 µM), inactives show at the highest dose activity change, negative = cytotoxicity, usual class: cytotoxic; hit rate 0.76% among 410,000; also: potency is read from the fitted curve at half-maximal effect
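CellTiter-Glo luminescence gave cytotoxicity after 18 hours at 37 degrees C. The cells were HepG2 CAGA-GFP in 1% FBS DMEM, stimulated with 500 pg/mL TGF-beta after compound addition. %Activity was normalised to no-cell wells (complete cell-killing) and DMSO (no toxicity), and curves were fitted and classified.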
ATXN viability = viability counter-screen for ATXN expression inhibitors; Potency, µM (series often up to 56.7 µM), most hits filed as cytotoxic; hit rate 0.49% among 400,000; S2 cells (HEK-293 line with an ATXN2-luciferase reporter) viability, CellTiter-Fluor protease fluorescence, 24 h; also: potency is read from the fitted curve at half-maximal effect; nearly all actives have a fitted effect of over 40% in size
IL-1B inflam inh = blocks inflammasome-driven IL-1 beta release. activity change, % at 57.5 µM. THP-1 LPS/ATP IL-1B secretion, AlphaLISA, 16 h; active compounds read low. hit rate 4.7% among 360,000; in the data active = activity change below about -50%; inconclusive = mostly about -30% to -49%; also: % is scaled to controls: 0 for no effect and ±100 for the full control effect
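THP-1 cells pretreated 1 hr with compounds (up to 57.5 uM final), then stimulated with LPS (250 ng/mL final) plus ATP (1.25 mM final); secreted IL-1B measured by AlphaLISA after 16 hr, decreased signal indicating inhibition.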
ATXN2 expr inh = ATXN2 expression inhibition. HEK-293 ATXN2-luciferase reporter, luminescence, 24 h. Potency, µM (doses to about 57 µM), for inactives: top-dose activity change, negative = inhibition, hits mostly inhibitors. hit rate 0.72% among 360,000; also: potency is read from the fitted curve at half-maximal effect; % is scaled to controls: 0 for no effect and ±100 for the full control effect; nearly all actives have a fitted effect of over 55% in size
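qHTS (up to 57 uM final) was run with 24 h compound exposure of reporter cells at 37 °C. Each well was multiplexed: SteadyGlo luminescence measured ATXN2-luciferase expression after a fluorogenic Gly-Phe-AFC viability readout (25 uM final).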
TGFb inhibitor = TGF-b pathway inhibition | HepG2 CAGA-GFP TGF-b/SMAD3 reporter, GFP fluorescence, 18 h; TGF-beta stimulated, 500 pg/mL final | hit rate 1.2% among 410,000 | AID 588855 | Potency, µM (top dose mostly 46.1 µM), inactives show top-dose activity, negative = inhibition, most hits filed as inhibitors; also: potency is read from the fitted curve at half-maximal effect; % is scaled to controls: 0 for no effect and ±100 for the full control effect; nearly all actives have a fitted effect of over 65% in size
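Inhibition was scored as loss of TGF-beta-induced (500 pg/mL final, 18 hours, 37 degrees C) GFP in HEPG2 cells carrying a CAGA-GFP reporter, in DMEM with 1% FBS. Well GFP was summed per cell; Activity was normalised to unstimulated and stimulated DMSO wells, then concentration-response fitting.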
Starred values were filed as active, the others as inactive; i = inactive; u = inconclusive; x = not tested or not shown. Unless noted, calls follow the shape of the dose curve; as a rule, active = well fitted curve in the direction sought with a large enough effect; inconclusive = small, poorly fitted or top-dose-only effect, or another doubt; inactive = no such curve, though single readings can be large; an effect the other way counts as inactive or inconclusive.

SMILES	HepG2 tox	ATXN viability	IL-1B inflam inh	ATXN2 expr inh	TGFb inhibitor
COc1ccc(F)cc1-c1cc(C(=O)Nc2ccc(C)c(NS(C)(=O)=O)c2)[nH]n1	-28%	3.5µM*	-54*	25µM*	37%
COc1ccccc1C(=O)O/N=C(\N)c1ccccn1	-26%	i	-3	u	u
O=C(CSc1ccccn1)Nc1cccc([N+](=O)[O-])c1	18%	i	35	3%	u
Cc1cccc2c1c1ccc3c(c1n2C)C(=O)C=CC3=O	-37%	i	10	x	16µM*
COCC(=O)Nc1cc(C(=O)NC2CCc3ccccc32)c2c(c1)nc(-c1ccncc1)n2C (stereo unspecified)	x	i	x	x	x
CC(C)(C)C(=O)Cn1ncc(Cl)c(Cl)c1=O	-9%	7.9µM*	-101*	x	-1%
O=C(CCn1cccn1)Nc1ccc(Br)cc1F	-1%	i	x	10%	1%
Cc1ccccc1CN(C)C(=O)COC(=O)c1ccc2[nH]c(C)c(C)c2c1	7%	u	-61*	4%	-29%
O=C(C[C@H]1C(=O)N(CCc2ccccc2)C[C@@H]1Cc1ccccc1)Nc1ccc(Br)cc1	-28%	u	u	u	u
CO[C@@H]1[C@@H](O[C@@H]2O[C@H](C)[C@@H](O[C@H]3C[C@@](C)(O)[C@@H](OC(=O)CC(C)C)[C@H](C)O3)[C@H](N(C)C)[C@H]2O)[C@@H](CC=O)C[C@@H](C)[C@@H](O)/C=C/C=C/C[C@@H](C)OC(=O)C[C@H]1O	x	i	x	x	x
O=C(NCc1ccccc1F)c1ccc(CN2CC(=O)N3CCCCC3C2=O)cc1 (stereo unspecified)	-2%	x	x	x	1%
NCCCC[C@H]1CN=C(N)N1CC1CCCCC1	4%	i	-1	12%	-1%
Cn1cnc(S(=O)(=O)N2CCC(C(=O)Nc3ccc(Cl)c(C(F)(F)F)c3)CC2)c1	-5%	x	x	x	1%
COc1cc(=O)n2c(c1C(=O)N(C)Cc1ccsc1)CCN(Cc1c(C)nn(C)c1Cl)CC2	x	i	x	x	x
O=C1CC(c2cc(F)cc(F)c2)c2cc3c(cc2N1)OCO3 (stereo unspecified)	-25%	i	x	-21%	1%
Cc1ccccc1S(=O)(=O)N1[C@@H](c2ccc(Br)cc2)C(C(=O)O)=CC[C@H]1c1ccc(Cl)cc1	-78%	u	5	-9%	18µM*
COc1ccc(NC(=O)CN(C)C(=O)c2cccc(NS(=O)(=O)c3ccc(Br)cc3)c2)cc1	0%	u	-2	-2%	-16%
CCn1c2ccccc2nc2cc3c(cc21)c(Cl)c(=O)c1ccccc13	-119%	x	26	x	18µM*
CCCCOCCCNC(=O)c1cccs1	13%	i	u	2%	9%
CC1(C)CC(=O)C2=C(C1)NC1=C(C(=O)c3ccccc31)C2c1cc([N+](=O)[O-])ccc1O (stereo unspecified)	9%	u	-62*	-21%	-17%
Cc1cccc(NS(=O)(=O)c2cccc(C(=O)N3CCN(C/C=C/c4ccccc4)CC3)c2)c1	-23%	i	-54*	u	u
OC(CNC1CCCCC1)CNC1CCCCC1	-15%	u	-20	x	0%
COC(=O)c1cc(=O)n(CCc2ccccc2F)c(=Nc2ccc(F)c(Cl)c2)s1	-93%	x	-101*	27µM*	u
O=C(Nc1ccc(Cc2ccncc2)cc1)C1CCC(N2C(=O)C3C4C=CC(C4)C3C2=O)CC1 (stereo unspecified)	-16%	u	-78*	u	-9%
N#C/C(=C(/O)COC(=O)CSc1ccc2ccccc2c1)c1nc2ccccc2[nH]1	3%	20µM*	-105*	u	-1%
CN1CCN(C2=Cc3ccccc3Sc3cc(F)c(F)cc32)CC1	-102%	u	-62*	u	-1%
O=C(CCl)Nc1cn(-c2ccccc2)nc1-c1ccccc1	22µM*	8.9µM*	-97*	x	u
Cc1ccc(C)c(NC(=O)Cn2cc(C(=O)c3cccs3)c3ccccc32)c1	-18%	i	x	0%	u
CC(NC(=S)Nc1ccc(OC(F)F)cc1OC(F)F)C(C)(C)C (stereo unspecified)	-38%	i	-91*	-28%	u
